# Measurements from the supplement of paper PMC8728848.
# This excerpt belongs to a sample that is enriched for the strongest signals.
# Experiments:
# Test in all cases: glycan array binding signal (z-score within array); higher = stronger binding
# Conditions in all cases: glycan notation: IUPAC condensed, linker removed
# [1] = system: Fuc(a1-2)[Gal(a1-3)]Gal(b1-3)GlcNAc
# Procedure, shortened: (§1)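 The binding signal is a Z-score computed within each array and averaged over linkers. Arrays of the same protein sequence at different concentrations or buffers were also averaged together. Data originate from 3228 arrays in the Consortium for Functional Glycomics database, kept only where the protein sequence was available.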
# [2] = system: Fuc(a1-2)[Gal(a1-3)]Gal(b1-3)GlcNAc(b1-6)GalNAc
# Procedure, shortened: as §1
# [3] = system: Fuc(a1-2)[Gal(a1-3)]Gal(b1-4)GlcNAc(b1-2)Man(a1-3)[Fuc(a1-2)[Gal(a1-3)]Gal(b1-4)GlcNAc(b1-2)Man(a1-6)]Man(b1-4)GlcNAc(b1-4)GlcNAc
# Procedure, shortened: as §1
# [4] = system: Fuc(a1-2)Gal6S(b1-3)GlcNAc
# Procedure, shortened: as §1
# [5] = system: Fuc(a1-2)[Gal(a1-3)]Gal(b1-3)GlcNAc(b1-3)GalNAc
# Procedure, shortened: as §1
# [6] = system: Fuc(a1-2)Gal6S(b1-4)Glc6S
# Procedure, shortened: as §1
# Fuc(a1-2)Gal = system: Fuc(a1-2)Gal
# Procedure, shortened: as §1
# [7] = system: Fuc(a1-2)[Gal(a1-3)]Gal(b1-4)GlcNAc
# Procedure, shortened: as §1
# Fuc(a1-2)Gal6S(b1-4)Glc = system: Fuc(a1-2)Gal6S(b1-4)Glc
# Procedure, shortened: as §1
# [8] = system: Fuc(a1-2)[Gal(a1-3)]Gal(b1-3)GalNAc
# Procedure, shortened: as §1
substance,measurement,setting,value
"GspB (Streptococcus gordonii), Q939N5",glycan array binding signal (z-score),[1],-0.728
Epa22,glycan array binding signal (z-score),[2],-0.605
same,glycan array binding signal (z-score),[3],-0.038
AgI/IIC123-GFP (Streptococcus mutans),glycan array binding signal (z-score),[4],4.98
same,glycan array binding signal (z-score),[5],-0.567
Actinohivin (Actinomycete K97),glycan array binding signal (z-score),[6],-0.121
same,glycan array binding signal (z-score),Fuc(a1-2)Gal,-0.161
same,glycan array binding signal (z-score),[1],-0.173
"SiiE (Salmonella typhimurium), A0A0H3NVH0",glycan array binding signal (z-score),[7],-0.344
LcI (Legionella pneumophila),glycan array binding signal (z-score),Fuc(a1-2)Gal6S(b1-4)Glc,-0.438
same,glycan array binding signal (z-score),[8],-0.622
"BambL (Burhholderia ambifaria), Q0B4G1",glycan array binding signal (z-score),Fuc(a1-2)Gal,5.01
